# Inconclusive results are not listed. Where a call stands in place of a potency, no number is given. Activity calls are given as the source filed them. Calls follow the shape of the dose curve; as a rule, active = well fitted curve in the direction sought with a large enough effect; inconclusive = small, poorly fitted or top-dose-only effect, or another doubt; inactive = no such curve, though single readings can be large; an effect the other way counts as inactive or inconclusive.
# What was measured:
# AA1029 = experiment: qHTS profiling for inhibitors of Plasmodium falciparum proliferation (AID 504749); also: nearly all actives have a fitted effect of over 60% in size; also: potency is read from the fitted curve at half-maximal effect; conditions: P. falciparum in erythrocytes, SYBR Green DNA, 72 h; series mostly up to 28.7 µM
# Outline: (§1)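 P. falciparum-infected erythrocytes (0.3% parasitemia, 2.5% hematocrit) incubated with compound 72 h at 37 C, 5% CO2. Parasite DNA detected by SYBR Green after lysis, overnight at room temperature; normalised to 0.29 uM artemisinin and DMSO.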
# CP260 = experiment: as above; conditions: P. falciparum in erythrocytes, SYBR Green DNA, 72 h; series mostly up to 28.7 µM
# Outline: as §1
# CP286 = experiment: as above; conditions: P. falciparum in erythrocytes, SYBR Green DNA, 72 h; series mostly up to 28.7 µM
# Outline: as §1
# DIV14 = experiment: as above; conditions: P. falciparum in erythrocytes, SYBR Green DNA, 72 h; series mostly up to 28.7 µM
# Outline: as §1
# DIV17 = experiment: as above; conditions: P. falciparum in erythrocytes, SYBR Green DNA, 72 h; series mostly up to 28.7 µM
# Outline: as §1
# ICS = experiment: as above; conditions: P. falciparum in erythrocytes, SYBR Green DNA, 72 h; series mostly up to 28.7 µM
# Outline: as §1
# JCK = experiment: as above; conditions: P. falciparum in erythrocytes, SYBR Green DNA, 72 h; series mostly up to 28.7 µM
# Outline: as §1
# N140 = experiment: as above; conditions: P. falciparum in erythrocytes, SYBR Green DNA, 72 h; series mostly up to 28.7 µM
# Outline: as §1
# TAB165 = experiment: as above; conditions: P. falciparum in erythrocytes, SYBR Green DNA, 72 h; series mostly up to 28.7 µM
# Outline: as §1
# CP266 = experiment: as above; conditions: P. falciparum in erythrocytes, SYBR Green DNA, 72 h; series mostly up to 28.7 µM
# Outline: as §1
# [1] = Viability counterscreen for antagonist of constitutive androstane receptor (CAR) against the NCATS DSHEA and TCM libraries (AID 1794837); conditions: CAR reporter cell line viability counterscreen, qHTS; series mostly up to 40 µM;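 also: compound exposure lasted 24 h before viability reading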
# Outline: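 Cells: HepG2 line carrying CYP2B6 reporter and hCAR, seeded and attached 5 h. Then pin-transferred test substances plus agonist CITCO at 48 uM final; 24 h incubation; fluorogenic viability reagent, 1 h.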
# [2] = target: Nuclear receptor subfamily 1 group I member 3 (Homo sapiens) (UniProt Q14994); experiment: Primary qHTS for agonist of constitutive androstane receptor (CAR) against the NCATS DSHEA and TCM libraries (AID 1794839); conditions: CAR agonist reporter cells, qHTS luminescence, CAR antagonist co-added at 0.75 µM; series mostly up to 40 µM;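 also: HepG2 cells expressing human CAR with a CYP2B6 reporter plus PK11195 antagonist; luciferase reporter luminescence read with ONE-Glo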
# Outline: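 qHTS, agonist mode: HepG2-CYP2B6-hCAR, 2,500 cells/well, 5 h attach; cpds + PK11195 0.75 µM final; 24 h, 37 °C, 5% CO2. Readouts: CellTiter-Fluor (405/540 nm), then ONE-Glo luminescence.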
# [3] = HepG2 viability counterscreen (readout 2: ATP content) against the NCATS DSHEA and TCM libraries (AID 1794840); conditions: ATP content luminescence; series mostly up to 27.3 µM
# Outline: (§2)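 Same wells read twice: first fluorescence from cleaved GF-AFC substrate (25 uM final, 30 min, 37C) for live-cell protease, then CellTiter-Glo luminescence after 30 min at room temperature for ATP. HepG2 cells were exposed ~24 h to substances.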
# [4] = HepG2 viability counterscreen (readout 1: protease activity) against the NCATS DSHEA and TCM libraries (AID 1794841); conditions: qHTS concentration series; series mostly up to 27.3 µM;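 also: cells exposed to compounds for about 24 h before the protease read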
# Outline: as §2
# [5] = target: Cytochrome P450 2D6 (Homo sapiens) (UniProt P10635); experiment: qHTS for inhibitors of CYP2D6 against the NCATS DSHEA and TCM libraries (AID 1919972); conditions: CYP2D6 enzymatic inhibition, luminescence qHTS; series mostly up to 34.1 µM
# Outline: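 Luminescent P450-Glo read-out of CYP2D6 turnover of a luciferin substrate after NADPH-driven reaction of 30-45 min at room temperature. Compounds were first preincubated 15 min with enzyme at titrated concentrations; quinidine was the intraplate control.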
# [6] = target: Cytochrome P450 2C9 (Homo sapiens) (UniProt P11712); experiment: qHTS for inhibitors of CYP2C9 against the NCATS DSHEA and TCM libraries (AID 1919973); conditions: recombinant CYP2C9 enzyme activity, luminescence; series mostly up to 34.1 µM;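 also: luminogenic pro-luciferin CYP2C9 substrate turned into luciferin with NADPH regeneration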
# Outline: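 Read-out is luminescence after P450-Glo detection (30 min, RT). Before that: 15 min compound–enzyme preincubation, then 30-45 min reaction with 1x NADPH regeneration solution, substrate concentration isoform-specific.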
# [7] = target: Cytochrome P450 1A2 (Homo sapiens) (UniProt P05177); experiment: qHTS for inhibitors of CYPIA2 against the NCATS DSHEA and TCM libraries (AID 1919976); conditions: recombinant CYP1A2 enzyme activity, luminescence; also: potency is read from the fitted curve at half-maximal effect
# Outline: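 CYP1A2 + luciferin substrate, 100 mM KPO4-type buffer; cmpd 15 min RT; 1x NADPH regen, 30-45 min RT dark; detection reagent 30 min RT; luminescence. Minus-enzyme wells as background; furafylline intraplate control.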
# [8] = Dual reporter qHTS for agonist of Pregnane X Receptor (hPXR) against the NCATS DSHEA and TCM libraries: Fluorescence readout (AID 1920058); conditions: PXR dual reporter cells; series mostly up to 40 µM
# Outline: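 HepG2 hPXR-Luc, 2000 cells/well, 5 h attach; cpds ~24 h, 37 °C/5% CO2; CellTiter-Fluor 1 h; fluor. Ex/Em 405/540 nm = viability.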
# [9] = target: Nuclear receptor subfamily 1 group I member 2 (Homo sapiens) (UniProt O75469); experiment: Dual reporter qHTS for antagonist of Pregnane X Receptor (hPXR) against the NCATS DSHEA and TCM libraries: Luminescence Readout (AID 1920060); conditions: hPXR dual reporter cells, luciferase luminescence, antagonist mode; series mostly up to 40 µM;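 also: HepG2 cells carrying hPXR luciferase reporter stimulated with rifampicin at 2 µM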
# Outline: (§3)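 HepG2 hPXR-Luc, 2000 cells/well, charcoal-stripped FBS medium; 5 h attach; RIF 2 uM final; 24 h 37C/5% CO2; CellTiter-Fluor 1 h, fluor 405/540; ONE-Glo 30 min RT, lum.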
# [10] = Dual reporter qHTS for antagonist of Pregnane X Receptor (hPXR) against the NCATS DSHEA and TCM libraries: Fluorescence Readout (AID 1920061); conditions: PXR dual reporter cells, antagonist mode; series mostly up to 40 µM
# Outline: as §3
# Sequence of Cytochrome P450 1A2 (Homo sapiens) (P05177 whole entry, looked up): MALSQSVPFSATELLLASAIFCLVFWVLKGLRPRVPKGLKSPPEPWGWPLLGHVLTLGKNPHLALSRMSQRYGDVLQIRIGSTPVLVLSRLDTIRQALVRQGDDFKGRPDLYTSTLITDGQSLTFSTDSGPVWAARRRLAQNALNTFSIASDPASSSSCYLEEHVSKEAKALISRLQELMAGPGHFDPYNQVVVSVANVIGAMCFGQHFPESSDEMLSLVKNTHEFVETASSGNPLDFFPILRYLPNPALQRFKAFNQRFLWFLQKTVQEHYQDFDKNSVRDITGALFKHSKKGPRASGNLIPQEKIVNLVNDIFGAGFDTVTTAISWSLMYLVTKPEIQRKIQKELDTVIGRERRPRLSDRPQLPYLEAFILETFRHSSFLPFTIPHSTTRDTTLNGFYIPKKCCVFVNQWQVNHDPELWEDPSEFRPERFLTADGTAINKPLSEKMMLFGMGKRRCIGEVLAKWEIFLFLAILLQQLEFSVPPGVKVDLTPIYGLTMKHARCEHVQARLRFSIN
# Sequence of Cytochrome P450 2D6 (Homo sapiens) (P10635 whole entry, looked up): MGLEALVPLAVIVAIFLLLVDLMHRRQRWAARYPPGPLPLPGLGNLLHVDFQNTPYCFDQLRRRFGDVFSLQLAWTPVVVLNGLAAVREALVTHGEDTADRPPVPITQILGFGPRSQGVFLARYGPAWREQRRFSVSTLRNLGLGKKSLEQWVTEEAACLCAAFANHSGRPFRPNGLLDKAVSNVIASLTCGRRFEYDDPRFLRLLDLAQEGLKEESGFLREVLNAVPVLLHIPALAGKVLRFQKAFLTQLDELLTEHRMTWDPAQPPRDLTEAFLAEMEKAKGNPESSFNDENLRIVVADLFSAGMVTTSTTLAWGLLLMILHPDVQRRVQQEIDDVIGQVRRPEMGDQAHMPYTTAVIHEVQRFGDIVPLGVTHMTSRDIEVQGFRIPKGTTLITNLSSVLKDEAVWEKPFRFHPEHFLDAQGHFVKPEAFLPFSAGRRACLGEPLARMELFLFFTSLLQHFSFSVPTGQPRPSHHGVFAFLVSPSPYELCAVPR
# Sequence of Nuclear receptor subfamily 1 group I member 3 (Homo sapiens) (Q14994 whole entry, looked up): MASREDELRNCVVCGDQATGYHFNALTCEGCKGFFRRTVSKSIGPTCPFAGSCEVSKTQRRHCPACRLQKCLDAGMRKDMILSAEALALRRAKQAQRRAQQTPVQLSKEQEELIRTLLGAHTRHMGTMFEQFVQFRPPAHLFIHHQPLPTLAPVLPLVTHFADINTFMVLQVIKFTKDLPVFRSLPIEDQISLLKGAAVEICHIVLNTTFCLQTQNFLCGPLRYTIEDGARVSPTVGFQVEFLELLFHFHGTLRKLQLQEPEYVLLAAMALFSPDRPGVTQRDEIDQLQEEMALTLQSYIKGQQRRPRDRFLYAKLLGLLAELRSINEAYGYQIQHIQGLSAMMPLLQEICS
# Sequence of Nuclear receptor subfamily 1 group I member 2 (Homo sapiens) (O75469 whole entry, looked up): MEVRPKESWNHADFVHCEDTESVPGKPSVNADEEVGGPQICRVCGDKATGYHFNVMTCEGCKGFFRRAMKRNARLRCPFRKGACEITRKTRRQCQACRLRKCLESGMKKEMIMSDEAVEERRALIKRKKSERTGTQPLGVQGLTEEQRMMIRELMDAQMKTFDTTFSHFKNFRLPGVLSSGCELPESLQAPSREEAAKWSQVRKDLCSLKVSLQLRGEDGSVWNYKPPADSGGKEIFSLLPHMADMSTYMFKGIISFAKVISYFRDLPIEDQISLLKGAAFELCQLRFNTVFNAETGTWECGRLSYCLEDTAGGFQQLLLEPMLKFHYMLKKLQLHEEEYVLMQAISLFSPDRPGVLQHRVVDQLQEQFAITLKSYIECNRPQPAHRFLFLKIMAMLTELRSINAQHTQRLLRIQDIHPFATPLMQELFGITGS
# Sequence of Cytochrome P450 2C9 (Homo sapiens) (P11712 whole entry, looked up, canonical isoform): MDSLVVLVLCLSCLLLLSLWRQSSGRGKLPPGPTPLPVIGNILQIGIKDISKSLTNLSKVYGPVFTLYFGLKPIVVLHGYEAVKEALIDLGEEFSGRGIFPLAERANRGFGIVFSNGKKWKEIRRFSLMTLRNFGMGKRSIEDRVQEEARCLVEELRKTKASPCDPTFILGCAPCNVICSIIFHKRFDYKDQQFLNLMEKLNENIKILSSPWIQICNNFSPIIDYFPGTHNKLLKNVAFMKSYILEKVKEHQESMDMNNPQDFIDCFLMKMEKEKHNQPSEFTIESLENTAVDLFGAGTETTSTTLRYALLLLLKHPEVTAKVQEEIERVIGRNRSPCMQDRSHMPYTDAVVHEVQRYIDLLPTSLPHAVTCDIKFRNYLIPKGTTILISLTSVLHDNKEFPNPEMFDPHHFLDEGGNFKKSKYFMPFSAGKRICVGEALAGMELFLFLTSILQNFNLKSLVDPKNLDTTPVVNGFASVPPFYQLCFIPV
structure (smiles),measurement,setting,value
C[C@@]12C(=O)OC(=O)[C@]1(C)[C@H]1CC[C@@H]2O1,Potency,AA1029,3.16 µM (active)
same,Potency,CP260,0.631 µM (active)
same,Potency,CP286,2.82 µM (active)
same,Potency,DIV14,1.14 µM (active)
same,Potency,DIV17,2.03 µM (active)
same,Potency,ICS,3.98 µM (active)
same,Potency,JCK,3.98 µM (active)
same,Potency,N140,4.47 µM (active)
same,Potency,TAB165,2 µM (active)
C=C1CCC2[C@](C)(CO)C(O)CC[C@]2(C)C1C/C=C1/C(=O)OCC1O (stereo not given in full),Potency,CP266,inactive
C[C@H]1[C@H](C)CC[C@]2(C(=O)O)CC[C@]3(C)C(=CC[C@@H]4[C@@]5(C)CC[C@H](O)C(C)(C)[C@@H]5CC[C@]43C)[C@H]12,outcome,[1],inactive
same,outcome,[2],inactive
same,outcome,[3],inactive
same,outcome,[4],inactive
same,Potency,[5],inactive
same,Potency,[6],inactive
same,Potency,[7],3.55 µM (active)
same,outcome,[8],inactive
same,outcome,[9],inactive
same,outcome,[10],inactive

# Source: PubChem BioAssay (NCATS)
